Assay outcomes as filed in PubChem.
E coli RNAP – inhibitors of Escherichia coli RNA polymerase; P0A8V2; E. coli RNA polymerase, fluorescence transcription assay; inhibition, %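 (tested at 10 µM)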; 0.2% of 62,000 active; in the data active = inhibition above about 20%
TNAP act mid DEA – activators of human TNAP at intermediate phosphate acceptor | P05186 | purified TNAP, CDP-star luminescence, 100 mM DEA, 30 min; stronger effect = higher value; scale: 0 levamisole-inhibited, 1 vehicle-only enzyme | activation factor at 20 µM | 64,000 tested, under 10 active | AID 813;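 active = activation factor of at least 2 at 20 µM, relative to controls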
PLAP act – activators of human placental alkaline phosphatase; P05187; purified PLAP enzyme, luminescent substrate read-out; stronger effect = higher value; activation fold at 20 µM; 1.2% of 96,000 active; in the data active = activation fold above about 2
Each line names hits and unclear results; the compound was inactive in the other large screens. Shown is part of a subset that was picked to be rich in hits.

O=C(NC1CCCCC1)c1ccc(Cn2cc(Cl)cn2)cc1	none (no result: E coli RNAP, TNAP act mid DEA)
CN(C(=O)CN1CCC(NC(=O)C2CCCCC2)CC1)C1CCCCC1	PLAP act 2
O=C1NCCCC1C(=O)N1CCN(C(=O)C2CCCNC2=O)CC1 (configuration not stated)	none
COc1cc(-c2nnc(SC(C)C(=O)Nc3c(C)n(C)n(-c4ccccc4)c3=O)o2)cc(OC)c1OC (configuration not stated)	PLAP act 2 (no result: E coli RNAP, TNAP act mid DEA)
COc1ccc(S(=O)(=O)Nc2c(C)ccc3nsnc23)cc1OC	none
CC1=NN(C(=O)c2ccc(Cn3nc(C)cc3C)o2)C(O)(C(F)(F)F)C1 (configuration not stated)	PLAP act 2.2 (no result: E coli RNAP, TNAP act mid DEA)
Cn1c(=O)c2ncn(CC(=O)Nc3cccc(-c4nc5ccccc5s4)c3)c2n(C)c1=O	none (no result: E coli RNAP, TNAP act mid DEA)
CC1CCN(C(C(=O)Nc2ccc3c(c2)OCO3)c2ccccc2)CC1 (configuration not stated)	PLAP act 2.2
Cn1c(C(=O)NCCCN2CCOCC2)cc2c(=O)n(C)c3ccccc3c21	none
COc1ccccc1NC(=O)N(CCN(C)C)Cc1cc2cc(C)ccc2[nH]c1=O	PLAP act 2
Cc1[nH]n2c(=O)cc(C(C)(C)C)nc2c1-c1ccccc1	TNAP act mid DEA 2
CO/N=C/CC(=O)Nc1ccc(F)cc1F	none (no result: E coli RNAP, TNAP act mid DEA)
Cn1c(-c2ccccc2)cnc1SCc1nc2ccccc2c(=O)[nH]1	PLAP act 2.5
CC1CCCN(C(C(=O)Nc2ccc3c(c2)OCCO3)c2ccccc2)C1 (configuration not stated)	none
Cc1cc(C)c2nc(N3CCC(C(=O)N4CCCC4)CC3)sc2c1	none
Clc1ccc(Cc2noc(-c3cccs3)n2)cc1	none
Cc1cc(Br)ccc1NC(=O)CNC(=O)CN(C)Cc1nc2ccccc2c(=O)[nH]1	none (no result: PLAP act)
CCn1c(CSc2nc3ccccc3[nH]2)n[nH]c1=S	PLAP act 2.2
O=C1c2ccccc2CC1Sc1nnc(-c2ccccn2)o1 (configuration not stated)	PLAP act 2.6
O=C(c1ccc(CNS(=O)(=O)c2ccccc2)cc1)N1CCN(Cc2ccccc2)CC1	none (no result: E coli RNAP, TNAP act mid DEA)
O=C(c1ccc(=O)n(Cc2ccc(Cl)c(Cl)c2)c1)N1CCOCC1	none (no result: E coli RNAP, TNAP act mid DEA)
CCOc1nc(Nc2ccc(-c3nc4ccccc4o3)cc2)nc(N2CCOCC2)n1	none (no result: PLAP act)
Clc1cccc(CSc2nc3ccncc3[nH]2)c1	PLAP act 2.4 (no result: E coli RNAP, TNAP act mid DEA)
CCCc1[nH]nc2c1C(c1ccc(OC)c(Cn3nnc4ccccc43)c1)C(C#N)=C(N)O2 (configuration not stated)	none
Cn1c(C(=O)NCCCN2CCN(c3ccccc3F)CC2)cc2c(=O)n(C)c3ccccc3c21	PLAP act 2.3
Cc1c(NC(=O)C(C)Sc2nnc(-c3ccccc3)o2)c(=O)n(-c2ccccc2)n1C (configuration not stated)	PLAP act 2.1
O=C(O)/C=C/c1cn(-c2ncc(C(F)(F)F)cc2Cl)c2ccccc12	none (no result: E coli RNAP, TNAP act mid DEA)
CCN(CC)S(=O)(=O)c1ccc(NC(=O)c2ccccn2)cc1	none
O=c1cc(CO)oc(CN2CCN(CCO)CC2)c1O	none (no result: E coli RNAP, TNAP act mid DEA)
COCc1cc(=O)[nH]c(/N=C(\N)Nc2ccccc2C)n1	none (no result: E coli RNAP, TNAP act mid DEA)
O=C(Nc1ccc(Oc2cccnc2)cc1)c1ccccc1F	none (no result: E coli RNAP, TNAP act mid DEA)
COC(=O)CC1SC(=O)NC1=Nc1ccc(OC)cc1 (configuration not stated)	none (no result: E coli RNAP, TNAP act mid DEA)
Nc1nc(SCC(=O)Nc2ccc(Br)cc2F)n[nH]1	PLAP act 2
CCN(CC(=O)Nc1ccccc1Br)Cc1nc2ccccc2c(=O)[nH]1	PLAP act 2.3 (no result: E coli RNAP, TNAP act mid DEA)
O=C(NNC(=S)NC(=O)c1ccccc1[N+](=O)[O-])c1ccccc1[N+](=O)[O-]	PLAP act 2.5 (no result: E coli RNAP, TNAP act mid DEA)
Cc1ccc(N=Nc2c(N)[nH]n3c(=O)cc(-c4ccccc4)nc23)cc1	none (no result: E coli RNAP, TNAP act mid DEA)
c1ccc(Nc2cc(-c3ccccc3)nc3ncnn23)cc1	none
CSc1nc2ccc(NC(=O)C3CC(=O)N(Cc4ccccc4)C3)cc2s1 (configuration not stated)	none (no result: E coli RNAP, TNAP act mid DEA)
Cc1c(NC(=O)CSc2nnc(-c3cccc(Cl)c3)o2)c(=O)n(-c2ccccc2)n1C	none
CCC(CC)NC(=O)CCc1nc2ccccc2c(=O)[nH]1	none (no result: E coli RNAP, TNAP act mid DEA)
CCn1c(Cc2c(C)[nH]c3ccccc23)n[nH]c1=S	none
CCN1CCCC1CN(Cc1cc2cc(C)ccc2[nH]c1=O)C(=O)Nc1ccccc1OC (configuration not stated)	none
CC(=O)NC(CC(=O)Nc1ccc(S(=O)(=O)N2CCCCC2)cc1)c1ccccc1 (configuration not stated)	none (no result: E coli RNAP, TNAP act mid DEA)
Cc1ccc(C)c2[nH]c(=O)c(CCNC(=O)c3ccc(S(=O)(=O)N(C)C)cc3)cc12	none
CCOc1ccc(OCC)c(NC(=O)C2CCCN(S(=O)(=O)c3c(C)n[nH]c3C)C2)c1 (configuration not stated)	PLAP act 2
Cc1ccc(C2=NNC(C(O)C(O)C(O)CO)S2)cc1 (configuration not stated)	PLAP act 2.4 (no result: E coli RNAP, TNAP act mid DEA)
